Among the data in PubChem BioAssay (NCI) are growth values, retold here.

Compounds without any hit were thinned out: in the full panel of roughly 83,000, 20% have a hit.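 Plates (96-well) were seeded with cells, treated with compound at one concentration, and incubated for 48 hours before percent growth was determined.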 Calls of active or inactive are those of the source. Rule for the calls: active = growth percent below 10; inactive = the rest.

The assay deals with HL-60(TB) leukemia. The experiment in a line: NCI-60 one-dose screen, 48 h (100 = growth as untreated, 0 = no growth, -100 = all killed). Conditions: 10 µM unless noted.
Take `Cc1ccc2nc(-c3ccc(-c4nnc(SCC(=O)Nc5ccc(Br)cc5)o4)cc3)[nH]c2c1`: the growth is 55.6% (inactive).

As for `CCN1C(=O)N(CC)C2NNC(Sc3c(C(=O)O)c4ccccc4n(CC(C)C)c3=O)=NC21` (centres undefined), the growth was -53.3% (active).

For `Cn1ncc2c(N)nc(Oc3ccccc3-c3ccccc3)nc21`, the growth was -18.4% (active).

On to `COc1ccc(NC(=O)Nc2nc3ccc([N+](=O)[O-])cc3s2)cc1`, for which the growth is 2.05% (active).

As for `CSc1nc(-c2cccc(C)c2)c2cc(-c3ccccc3)n(C)c2n1`, the growth is -15.8% (active).

As to `COc1ccc(-c2cc(C(=O)N=Nc3c(O)[nH]c4ccc(Cl)cc34)c3ccccc3n2)cc1OC`, the growth is 109% (inactive).

For the compound `COc1ccc(NC2=C(I)C(=O)C(C)=C(C)C2=O)cc1`, the growth is -35.7% (active).

`CC1=C(C(=O)Nc2ccccc2)C(c2ccc3ccccc3c2)n2c(nc3ccccc32)N1` (centres undefined): the growth was 57.4% (inactive).

Consider `CN(C)c1nc(NCCNS(=O)(=O)c2ccc(C(=O)/C=C/c3ccccc3)cc2)nc(Nc2ccc(F)cc2)n1`, for which the growth is 14% (inactive).

On to `CCCn1c(=O)c2[nH]c(-c3ccc(OCc4nc5ccc(F)cc5[nH]4)cc3)nc2n(CCC)c1=O`, for which the growth is 38.2% (inactive).

As for `CC[C@]12C=CCN3CC[C@@]4(c5cc(C#CCNc6ccc(C)c(Nc7nccc(-c8cccnc8)n7)c6)c(OC)cc5N(C)[C@H]4[C@@](O)(C(=O)OC)[C@@H]1OC(C)=O)C32` (some centres undefined), the growth was 30.8% (inactive).

As for `CC(C)(C)OC(=O)N1CCC2(CC1)Oc1ccccc1[C@H]1CC(c3ccc(Br)cc3)=NN12`, the growth is 64.1% (inactive).

On to `COc1c2c(cc3c1C(CCc1ccccc1)N(C)CC3)OCO2` (centres undefined), for which the growth is -28.3% (active).

As to `Cc1nc2c(cnn2-c2ccccc2)c(=O)n1-c1ccc(NC(=O)c2ccc(F)cc2)cc1`, the growth is 42.5% (inactive).

As for `COc1ccc(-c2ccc(/C=N/NC(=O)c3[nH]c4ccc(Br)cc4c3-c3ccccc3)s2)cc1`, the growth is 95.6% (inactive).

Consider `COc1ccc2c(c1)c(/C=N/Nc1ccc3ccccc3n1)cn2C`, for which the growth is -57.7% (active).

As for `O=S(=O)(Nc1ncccn1)c1ccc(-n2c(-c3ccc(Br)cc3)nc(-c3ccccc3)c2-c2ccccc2)cc1`, the growth was 41.2% (inactive).

Turning to `CCCCCCCCc1ccc(C(=O)Nc2ccc(C)c(OP(=O)(O)O)c2)cc1`, the growth is 78.4% (inactive).

`O=C(CN1C(=O)/C(=C/c2ccccc2Cl)SC1=S)N1CCOCC1`: the growth was 90.2% (inactive).

Take `O=C1CCC(N2Cc3c(NCc4ccc(-c5ccccc5)cc4)cccc3C2=O)C(=O)N1` (centres undefined): the growth was 10.7% (inactive).

As to `O=C(Cn1c(-c2ccccc2)nc2ccccc21)N=Nc1c(O)[nH]c2ccc(Cl)cc12`, the growth was 57.2% (inactive).

For the compound `O=C(Cn1c(-c2ccccc2)nc2ccccc21)N=Nc1c(O)[nH]c2ccc(Br)cc12`, the growth is 42.4% (inactive).

For `COc1ccc(/C=C/c2nc3ccccc3n3c(-c4cccc([N+](=O)[O-])c4)nnc23)cc1`, the growth is -49.3% (active).

On to `CC1=C(C)C(=O)C(NCCN2CCOCC2)=C(Br)C1=O`, for which the growth was -24.9% (active).

For `CN(CCF)c1ccc(/C=C/C(=O)c2ccc(N)cc2O)cc1`, the growth was 58% (inactive).

With `N#CCc1nnc(NC(=O)c2ccc(-n3c(=O)[nH]c4ccccc4c3=O)cc2)s1`, the growth was 86% (inactive).

As to `CN1CCN(c2ccc(C(=O)/C=C/c3cc(C(F)(F)F)ccc3Cl)cc2)CC1`, the growth is -29.3% (active).

For `COc1ccc2ccccc2c1/C=C1\SC(=Nc2ccc(O)cc2)NC1=O`, the growth is -29.9% (active).

As to `O=C(CSc1nc2ccccc2c(=O)[nH]1)Nc1ccccc1C(=O)O`, the growth was 103% (inactive).

As for `CC(C)(C)c1ccc(NCc2cn(-c3ccc(C(=O)O)cc3)nc2-c2ccc(C#N)cc2)cc1`, the growth is 3.14% (active).

On to `COc1ccc(-c2nc3ccc(C(=O)NN4C(=O)c5ccc([N+](=O)[O-])cc5C4=O)cc3[nH]2)cc1`, for which the growth is 104% (inactive).

With `CN(C)c1nc(NCCNS(=O)(=O)c2ccc(C3=Nc4c(N)nc(N)nc4NC(c4ccc(C(F)(F)F)cc4)C3)cc2)nc(Nc2ccc(F)cc2)n1` (centres undefined), the growth was -13.7% (active).

Take `COc1ccc(Nc2ncnc3sc4c(c23)CCN(Cc2ccccc2)C4)cc1`: the growth was 68.2% (inactive).

On to `COc1cc2oc(-c3cccc(C(=O)Nc4ccc(Cl)cc4)c3)cc(=O)c2c(OCCNC(=O)[C@H](CCC(=O)OC(C)(C)C)NC(=O)OC(C)(C)C)c1OC`, for which the growth is 101% (inactive).

On to `COc1ccc(-c2cc(-c3ccccc3)c(C#N)c(=O)[nH]2)cc1S(N)(=O)=O`, for which the growth is 142% (inactive).

`COc1ccc(-c2nc3ccc(-c4nnc(SCc5ccccc5)o4)cc3[nH]2)cc1OC`: the growth is 78.4% (inactive).

For `COc1ccc2oc(=O)c(-c3csc(N/N=C(\C)c4cc(OC)c(OC)c(OC)c4)n3)cc2c1`, the growth was 107% (inactive).

Turning to `CCc1ccc(SC2c3cc(OC)ccc3Oc3nc(N)c(C#N)c(N)c32)cc1` (centres undefined), the growth was -77.8% (active).

`CN(C(=O)c1ccc(C(F)(F)F)cc1C(F)(F)F)c1sc2c(c1C#N)CCC(=O)C2`: the growth was 55.3% (inactive).
